# From PubChem BioAssay
# NSD2 HMT inh: NSD2 histone methyltransferase inhibitors, primary screen, biochemical, AlphaScreen, single concentration, set 2. Histone-lysine N-methyltransferase NSD2 (Homo sapiens), O96028. NSD2 peptide methylation, 120 min. inhibition, % at 12.5 µM. hit rate 0.54% among 310,000. AID 743445, 2014; in the data active means inhibition above about 50%
# Casp6 inh: human caspase-6 inhibitors, primary screen, biochemical, VEID-R110 fluorescence, single point, set 2; P55212; purified caspase-6, Z-VEID-R110 cleavage fluorescence; inhibition, % at 12.5 µM; hit rate 0.53% among 350,000;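 active means mean inhibition across replicates at least about 35%, with every replicate also reaching that limit, limit read from the data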;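 further: 0% = median of neutral control wells and 100% = no fluorescence left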
# RAD52 inh: RAD52 DNA annealing inhibitors, primary screen, biochemical, FRET, single point, set 2; AID 651710, 2012; inhibition, % at 18.7 µM; DNA repair protein RAD52 homolog (Homo sapiens), P43351; recombinant RAD52 DNA annealing, FRET fluorescence; hit rate 0.46% among 360,000;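 active means every replicate showing at least 50% inhibition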
# MLL AF4-AF9 inh: inhibitors of AF4 peptide binding to AF9, primary screen, biochemical, AlphaScreen, biotin-AF4 peptide, FLAG-AF9, single point; AID 651704, 2012; inhibition, % at 10 µM; hit rate 0.47% among 350,000;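 active means every replicate reaching a set inhibition limit, whatever the replicate mean, cut at about 25% in these data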;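 further: 0% = plate neutral control median and 100% = total signal loss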
# Target sequence (P42568 whole entry, looked up): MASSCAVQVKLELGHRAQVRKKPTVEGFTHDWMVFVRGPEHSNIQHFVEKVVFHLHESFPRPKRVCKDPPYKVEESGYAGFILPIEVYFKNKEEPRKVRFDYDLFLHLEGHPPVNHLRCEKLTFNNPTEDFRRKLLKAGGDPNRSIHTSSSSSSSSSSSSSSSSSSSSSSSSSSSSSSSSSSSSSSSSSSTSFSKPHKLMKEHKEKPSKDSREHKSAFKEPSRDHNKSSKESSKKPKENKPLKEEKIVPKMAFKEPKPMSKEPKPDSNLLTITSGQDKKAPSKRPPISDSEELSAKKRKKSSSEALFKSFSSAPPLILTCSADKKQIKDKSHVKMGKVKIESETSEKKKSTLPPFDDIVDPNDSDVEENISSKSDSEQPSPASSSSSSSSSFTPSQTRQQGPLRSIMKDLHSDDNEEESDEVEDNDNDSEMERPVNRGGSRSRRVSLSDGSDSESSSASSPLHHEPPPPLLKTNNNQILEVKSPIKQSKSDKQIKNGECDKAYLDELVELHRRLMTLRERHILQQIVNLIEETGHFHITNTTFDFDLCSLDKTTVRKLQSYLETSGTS
# miR122 inh: miR-122 Renilla sensor signal increase in Huh7, primary screen, miR-122 inhibitor project, cell-based, single point, plate reader. Huh7 miR-122 Renilla luciferase sensor, 48 h; neutral wells = 0, positive control = 100. activation (reporter increase), % at 12.5 µM. hit rate 0.3% among 340,000. AID 602342, 2012;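 active means mean replicate activation score at least 90 and every replicate individually at or above 90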;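 further: higher luciferase means less miR-122 activity so hits act as miR-122 inhibitors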
# * = called active by the depositor; · = no result shown; ! = not confirmed by another sample; [ ] = another dose, or the depositor's remark. Rows were chosen to be rich in hits. Some 1.5% of all compounds tested hit in one or more screens of this group.
SMILES,NSD2 HMT inh,Casp6 inh,RAD52 inh,MLL AF4-AF9 inh,miR122 inh
COCC(=O)Nc1ccc2c(c1)C(=O)N(C)C[C@@H](OC)[C@H](C)CN(C(C)=O)[C@@H](C)CO2,·,-4,-5,-3,31[16.7 µM]
Cc1noc(C)c1S(=O)(=O)N(C)C[C@@H]1OCCCC[C@@H](C)Oc2ccc(NC(=O)Nc3cccc4ccccc34)cc2C(=O)N([C@H](C)CO)C[C@H]1C,·,-1,-22,-2,10[16.7 µM]
O=C(Nc1cc(S(=O)(=O)N2CCOCC2)ccc1Cl)C(=O)c1c(-c2ccccc2)cc2ccccn12,1,·,·,·,155*
COc1cccc(-c2ccc3c(c2)[C@@H]2[C@@H](CCN2C(=O)NC2CCCC2)[C@H](CO)N3C)c1,·,2,3,26*,-2[16.7 µM]
N#Cc1ccc(-c2ccc(C3[C@@H]4CN(C(=O)Nc5ccc(C(F)(F)F)cc5)C[C@H]3N4)cc2)cc1 (some centres not stated),·,1,80*!,11,·
Cc1ccc2c(CN3CCCc4ccccc43)cc(=O)oc2c1C,-1,·,·,·,147*
COc1ccc(NC(=O)N(C)C[C@@H]2Oc3c(NS(=O)(=O)c4ccc(Cl)cc4)cccc3C(=O)N([C@@H](C)CO)C[C@H]2C)cc1,·,-1,-6,-2,-4[16.7 µM]
CC(=O)N1c2ccc(S(=O)(=O)N3CCCC(C(=O)NCc4ccccc4Cl)C3)cc2CC1C (configuration not stated),1,-1,-22,-1,2
COc1ccc(OC)c(C2C3=C(COC3=O)Nc3cc4c(cc32)OCO4)c1 (configuration not stated),0,·,·,·,140*
O=C1Cc2ccccc2C(=O)N1Nc1ccccc1,·,49*,-16,0,·
COc1cccc(C(=O)NC2C(=O)N3C(C(=O)O)=C(COC(C)=O)CSC23)c1 (configuration not stated),19,9,-25,-2,6
C[C@H](CO)N1C[C@H](C)[C@@H](CN(C)S(=O)(=O)c2ccc(F)cc2)Oc2c(NC(=O)NC3CCCCC3)cccc2C1=O,·,1,-7,49*!,1[16.7 µM]
Cn1c(CSCCOc2ccccc2)n[nH]c1=S,-1,45*,-15,0,-1
Nc1cccnc1Oc1ccc(F)cc1F,-4,46*,2,-1,·
COc1ccc(S(=O)(=O)Nc2ccc3c(c2)C(=O)N([C@H](C)CO)C[C@@H](C)[C@H](CN(C)C(=O)Cc2ccccc2)OCCCC[C@@H](C)O3)cc1,·,1,-2,1,-10[16.7 µM]
C[C@H](CO)N1C[C@H](C)[C@H](CN(C)CC2CC2)OCCCC[C@H](C)Oc2ccc(NC(=O)Nc3ccc(C(F)(F)F)cc3)cc2C1=O,·,-1,54*,13,·
CN(C)CCN(C(=O)c1ccc(C(=O)c2ccccc2)cc1)c1nc2cc3c(cc2s1)OCO3,-1,-1,-6,5,·
O=C(C[C@H]1CC[C@H](NC(=O)Cc2ccccn2)[C@@H](CO)O1)NCCc1ccncc1,·,·,-20,1,-2[16.7 µM]
CCC(=O)N1C[C@@H](C)[C@H](OC)CN(C)C(=O)c2cc(NC(=O)C3CCOCC3)ccc2OC[C@@H]1C,·,0,-1,2,·
C[C@H]1CN([C@@H](C)CO)C(=O)c2cc(-c3ccccc3)cnc2O[C@@H]1CN(C)Cc1ccc(C(=O)O)cc1,·,2,11,-1,4[16.7 µM]
C[C@H](CO)N1C[C@H](C)[C@@H](CN(C)Cc2ccc(Cl)c(Cl)c2)Oc2c(NC(=O)C3CC3)cccc2C1=O,·,3,-30,4,114*[16.7 µM]
NC(=O)C1C(=O)c2ccccc2C1(C[N+](=O)[O-])c1ccccc1 (configuration not stated),4,69*,-13,-3,-4
Nc1cccnc1Oc1ccc(F)cc1,38,52*,-10,-1,·
COc1ccc(-n2nc3c(c2NC(=O)c2c(-c4ccccc4Cl)noc2C)CS(=O)(=O)C3)cc1,-1,42*,-1,-3,-1
CCC(=O)Nc1ccc2c(c1)C(=O)N(C)[C@@H]1CC[C@@H](CC(=O)NCC3CC3)O[C@@H]1CO2,·,0,3,-3,5[16.7 µM]
CO[C@H]1CN(C)C(=O)c2cc(NC(=O)C3CC3)ccc2OC[C@H](C)N(C)C[C@@H]1C,·,·,·,-1,·
CC1=NN(C(N)=S)C(=O)C1N=Nc1cccc([N+](=O)[O-])c1 (configuration not stated),1,-1,-5,-5,5
